Measurements reported in PubChem BioAssay (EPA / NIEHS).
Activity calls are given as the source filed them. Rule for the calls: active = hit-call score of the fitted dose curve at least 0.9, where 1 is the maximum; inactive = score below 0.9.

Experiments:
[1] = read-out: Monocyte Chemoattractant Protein-1 (MCP1), CCL2 (gene 6347); test: BSK_CASM3C_MCP1: BioMAP Diversity Plus: CASM3C Assay for Monocyte Chemoattractant Protein-1 (MCP1) Biomarker Activity (AID 2283046); conditions: primary human coronary artery smooth muscle cells; actives raise or lower the signal;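 note: MCP-1 level quantified by ELISA 24 h after dosing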
[2] = BSK_CASM3C_Proliferation: Cell Proliferation Assessment in the BioMAP Diversity Plus: CASM3C Assay (AID 2283047); conditions: primary human coronary artery smooth muscle cells;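 note: sulforhodamine B total protein stain as relative cell number at 560 nm; sub-confluent cells exposed 48 h before staining; fitted both ways against DMSO so gain or loss of cell number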
[3] = read-out: Monokine induced gamma interferon (MIG), CXCL9 (gene 4283); test: BSK_CASM3C_MIG: BioMAP Diversity Plus: CASM3C Assay for Monokine induced gamma interferon (MIG) Biomarker Activity (AID 2283048); conditions: primary human coronary artery smooth muscle cells; actives raise or lower the signal;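 note: MIG protein level measured by ELISA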
[4] = read-out: serum amyloid A (SAA), SAA1 (gene 6288); test: BSK_CASM3C_SAA: BioMAP Diversity Plus: CASM3C Assay for serum amyloid A (SAA) Biomarker Activity (AID 2283049); conditions: primary human coronary artery smooth muscle cells; actives raise or lower the signal;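 note: SAA protein level quantified by ELISA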
[5] = BSK_CASM3C_SRB: Viability Assessment in the BioMAP Diversity Plus: CASM3C Assay (AID 2283050); conditions: primary human coronary artery smooth muscle cells;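 note: total protein by SRB staining as cytotoxicity measure in parallel cultures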
[6] = read-out: Thrombomodulin, THBD (gene 7056); test: BSK_CASM3C_Thrombomodulin: BioMAP Diversity Plus: CASM3C Assay for Thrombomodulin Biomarker Activity (AID 2283051); conditions: primary human coronary artery smooth muscle cells; actives raise or lower the signal;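 note: thrombomodulin protein level measured by ELISA 24 h after dosing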
[7] = read-out: Tissue Factor, F3 (gene 2152); test: BSK_CASM3C_TissueFactor: BioMAP Diversity Plus: CASM3C Assay for Tissue Factor Biomarker Activity (AID 2283052); conditions: primary human coronary artery smooth muscle cells; actives raise or lower the signal;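 note: cell surface tissue factor protein level read by ELISA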
[8] = read-out: Urokinase-type plasminogen activator receptor (uPAR), PLAUR (gene 5329); test: BSK_CASM3C_uPAR: BioMAP Diversity Plus: CASM3C Assay for Urokinase-type plasminogen activator receptor (uPAR) Biomarker Activity (AID 2283054); conditions: primary human coronary artery smooth muscle cells; actives raise or lower the signal;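 note: cell-surface uPAR protein level quantified by ELISA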
[9] = read-out: Vascular cell adhesion molecule 1 (VCAM1), VCAM1 (gene 7412); test: BSK_CASM3C_VCAM1: BioMAP Diversity Plus: CASM3C Assay for Vascular cell adhesion molecule 1 (VCAM1) Biomarker Activity (AID 2283055); conditions: primary human coronary artery smooth muscle cells; actives raise or lower the signal;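 note: VCAM-1 protein level quantified by ELISA on the cells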
[10] = read-out: Collagen III, COL3A1 (gene 1281); test: BSK_hDFCGF_CollagenIII: BioMAP Diversity Plus: hDFCGF Assay for Collagen III Biomarker Activity (AID 2283056); conditions: primary human foreskin fibroblasts; actives raise or lower the signal
How it was run: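 ELISA readout of Collagen III in human dermal (foreskin) fibroblasts, taken 24 h post-treatment. Gain or loss relative to DMSO vehicle fitted in both directions.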

[11] = read-out: Epidermal growth factor receptor (EGFR), EGFR (gene 1956); test: BSK_hDFCGF_EGFR: BioMAP Diversity Plus: hDFCGF Assay for Epidermal growth factor receptor (EGFR) Biomarker Activity (AID 2283057); conditions: primary human foreskin fibroblasts; actives raise or lower the signal
How it was run: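 Primary human foreskin fibroblasts were exposed to compound for 24 h, after which cell-surface EGFR was quantified by ELISA. Activity was fitted bidirectionally against the DMSO negative control as baseline.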

[12] = read-out: Interleukin-8 (IL8), CXCL8 (gene 3576); test: BSK_hDFCGF_IL8: BioMAP Diversity Plus: hDFCGF Assay for Interleukin-8 (IL8) Biomarker Activity (AID 2283058); conditions: primary human foreskin fibroblasts; actives raise or lower the signal
How it was run: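 IL-8 levels read by ELISA at 24 hours after dosing human skin fibroblast cultures. Parallel SRB staining assessed overt cytotoxicity, and gain or loss of signal was fitted against DMSO control.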

[13] = BSK_hDFCGF_Proliferation: Cell Proliferation Assessment in the BioMAP Diversity Plus: hDFCGF Assay (AID 2283059); conditions: primary human foreskin fibroblasts;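 note: curves fitted for both rise and fall of signal versus DMSO baseline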
How it was run: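 Sub-confluent human foreskin fibroblast cultures receive test chemical […]. Relative cell number is quantified by sulforhodamine B staining (0.1%, after 10% TCA fixation) at 560 nm, with bidirectional fitting referenced to DMSO.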

[14] = read-out: Macrophage colony-stimulating factor (MCSF), CSF1 (gene 1435); test: BSK_hDFCGF_MCSF: BioMAP Diversity Plus: hDFCGF Assay for Macrophage colony-stimulating factor (MCSF) Biomarker Activity (AID 2283060); conditions: primary human foreskin fibroblasts; actives raise or lower the signal
How it was run: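 M-CSF levels read by ELISA at 24 h post-dosing in human skin fibroblasts. Parallel cultures stained with SRB assessed cytotoxicity at the same time point; response fitted in both directions against the DMSO baseline.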

[15] = BSK_hDFCGF_SRB: Viability Assessment in the BioMAP Diversity Plus: hDFCGF Assay (AID 2283061); conditions: primary human foreskin fibroblasts;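 note: cells exposed to compound for 24 h before the read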
How it was run: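 Viability was read as total protein: after 10% TCA fixation, wells were stained with 0.1% sulforhodamine B and read at 560 nm. Primary human foreskin fibroblasts were dosed for 24 h, with bidirectional fitting versus DMSO.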

[16] = read-out: TIMP metallopeptidase inhibitor 1 (TIMP1), TIMP1 (gene 7076); test: BSK_hDFCGF_TIMP1: BioMAP Diversity Plus: hDFCGF Assay for TIMP metallopeptidase inhibitor 1 (TIMP1) Biomarker Activity (AID 2283062); conditions: primary human foreskin fibroblasts; actives raise or lower the signal
How it was run: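 TIMP-1 measured by ELISA 24 h after chemical dosing of primary human skin fibroblasts, with gain or loss fitted relative to DMSO. Parallel SRB staining (560 nm) monitored overt cytotoxicity.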

[17] = read-out: Monokine induced gamma interferon (MIG), CXCL9 (gene 4283); test: BSK_hDFCGF_MIG: BioMAP Diversity Plus: hDFCGF Assay for Monokine induced gamma interferon (MIG) Biomarker Activity (AID 2283063); conditions: primary human foreskin fibroblasts; actives raise or lower the signal
How it was run: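 Human primary foreskin fibroblasts in the hDFCGF system, exposed to test chemical for 24 h; MIG measured by ELISA. Bidirectional curve fitting against DMSO negative control as activity baseline.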

[18] = read-out: Matrix Metallopeptidase 1 (MMP1), MMP1 (gene 4312); test: BSK_hDFCGF_MMP1: BioMAP Diversity Plus: hDFCGF Assay for Matrix Metallopeptidase 1 (MMP1) Biomarker Activity (AID 2283064); conditions: primary human foreskin fibroblasts; actives raise or lower the signal
How it was run: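 hDFCGF primary fibroblasts (human foreskin); chemical added; 24 h; MMP1 by ELISA; bidirectional fit vs DMSO.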

[19] = read-out: Vascular cell adhesion molecule 1 (VCAM1), VCAM1 (gene 7412); test: BSK_hDFCGF_VCAM1: BioMAP Diversity Plus: hDFCGF Assay for Vascular cell adhesion molecule 1 (VCAM1) Biomarker Activity (AID 2283065); conditions: primary human foreskin fibroblasts; actives raise or lower the signal;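 for AC50: VCAM-1 protein level quantified by ELISA after 24 h chemical exposure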
How it was run: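 ELISA readout of VCAM-1 on human dermal fibroblast primary cultures, 24 h after chemical exposure. Gain or loss of signal fitted in both directions against DMSO baseline.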

Measured: AC50

COc1ccc2sc(C(=O)Nc3nnn[nH]3)c(OC(C)C)c2c1
active: [1] 15.8 µM | [2] 11.1 µM | [4] 19.9 µM | [5] 15.5 µM | [6] 8.49 µM | [7] 7.08 µM | [8] 13 µM | [10] 5.42 µM | [11] 8.61 µM | [12] 20.5 µM | [13] 12.1 µM | [14] 11.4 µM | [15] 10.3 µM | [16] 7.77 µM | [17] 15.5 µM | [18] 13.9 µM | [19] 12.2 µM
inactive: [3] | [9]

Cn1c(=O)cc(Oc2ccc(F)cc2F)c2cnc(NCC(C)(C)O)nc21
active: [4] 3.97 µM | [14] 0.691 µM | [18] 1.12 µM | [19] 0.92 µM
inactive: all other assays above

C[C@](N)(Cc1ccc(O)c(O)c1)C(=O)O
active: [13] 12.5 µM | [17] 20 µM | [19] 20 µM
not listed: [14]
inactive: all other assays above

O=C(NS(=O)(=O)/C=C/c1ccccc1)c1ccc(F)cc1Cl
active: [2] 6.8 µM | [13] 12.9 µM
not listed: [14]
inactive: all other assays above

Cc1ccc(O)cc1
active: [8] 4.24 µM
not listed: [14]
inactive: all other assays above

CC(=O)OC[C@H]1O[C@@](COC(C)=O)(O[C@H]2O[C@H](COC(C)=O)[C@@H](OC(C)=O)[C@H](OC(C)=O)[C@H]2OC(C)=O)[C@@H](OC(C)=O)[C@@H]1OC(C)=O
not listed: [14]
inactive: all other assays above

Cc1ccc(N)cc1O
active: [6] 11.2 µM | [13] 23.9 µM
not listed: [14]
inactive: all other assays above

O=C(CCCCCCCCc1cccnc1)N1CCC(C=C(c2ccccc2)c2ccccc2)CC1
active: [1] 38.2 µM | [2] 35.4 µM | [3] 38.3 µM | [4] 37.5 µM | [5] 39.1 µM | [8] 39.2 µM | [9] 37.9 µM | [10] 4.91 µM | [12] 10.7 µM | [13] 5.65 µM | [15] 7.83 µM | [16] 7.71 µM | [17] 11.5 µM | [18] 9.34 µM | [19] 8.47 µM
inactive: [6] | [7] | [11]

CCCCCCc1ccc(O)cc1O
inactive: [1] | [3] | [4] | [5] | [7] | [8] | [9]
active: [2] 32.6 µM | [6] 4.48 µM | [10] 17.5 µM | [11] 20 µM | [13] 19 µM | [14] 28.1 µM | [15] 31.2 µM | [16] 33.2 µM | [17] 33.6 µM | [18] 37.9 µM | [19] 28.1 µM

CCCCC(CC)COC(=O)c1ccc(C(=O)OCC(CC)CCCC)cc1 (centres undefined)
not listed: [14]
inactive: all other assays above

COc1ccc(-n2nc(C(F)F)cc2-c2ccc(S(C)=O)cc2)cc1 (centres undefined)
not listed: [14]
inactive: all other assays above

O=C(O)c1cc(N=Nc2ccc(S(=O)(=O)Nc3ccccn3)cc2)ccc1O
active: [2] 14.5 µM
inactive: all other assays above

CN(C)c1ccc(N=NS(=O)(=O)O)cc1
active: [10] 4.35 µM | [13] 12.8 µM | [14] 9.62 µM | [19] 3.79 µM
inactive: all other assays above

CCCC(=O)OCC
not listed: [14]
inactive: all other assays above

CC(C)CCCCCCOC(=O)c1ccc(C(=O)OCCCCCCC(C)C)c(C(=O)OCCCCCCC(C)C)c1
not listed: [14]
inactive: all other assays above

Cc1c(-c2cccnc2)c2ccccc2n1CCCCC(=O)O
inactive: all assays above

CCCCC(CC)COC(=O)CCCCCCCCC(=O)OCC(CC)CCCC (centres undefined)
active: [2] 7.33 µM
not listed: [14]
inactive: all other assays above

O=C(O)CC(O)C(=O)O (centres undefined)
inactive: all assays above

CC(C)CCCCCCCOC(=O)CCCCC(=O)OCCCCCCCC(C)C
inactive: all assays above
